These results are taken from PubChem BioAssay AID1347426 (Functional Genomics Laboratory (NCATS/FGL), 2020).

Screen size: about 31,000 sequences; about 1,400 (4.5%) were called active. This excerpt belongs to a sample that is enriched for actives. Values without a mark were called inactive.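 How the source made its calls: active means median seed-adjusted z-score above 1 or below -1; inactive means the rest.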

The test in a line: Novel Modifiers of Survival Motor Neuron (SMN) Protein: Gene Identification via Genome-wide siRNA Screen.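 Further: luminescence tracks full-length SMN protein made from the SMN2 reporter.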 To be noted: HEK293T SMN2-luciferase reporter, siRNA knockdown, 72 h; actives lie on both sides. The essentials:
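HEK293T cells stably expressing an SMN2 splicing/cDNA-luciferase reporter were reverse-transfected with a druggable-genome siRNA library and read by luminescence at 72 hours; hits defined by MAD score above 1.0 or below -1.0.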
Consider UGACCUUUCCUAUCUAUAATT against MCART6, for which the median seed-adjusted z-score was 0.714.

On to GGAAUUUCAUGUUCGGAAUTT against PAFAH2, for which the median seed-adjusted z-score is 0.0216.

On to GAUUCUUCCCGGCAUCAUATT against GUCY1A3, for which the median seed-adjusted z-score is 0.187.

With GCAUUGCAGAGAACCGACATT against METTL7A, the median seed-adjusted z-score is 0.278.

For the sequence ACAUUGUGGUAGCCUUGUATT against LYN, the median seed-adjusted z-score is -0.178.

For GAGAAGAUGUGGACAUACATT against GRIA1, the median seed-adjusted z-score is 0.927.

As for GGCUAUGCAGGUCCACUGUTT against DDR1, the median seed-adjusted z-score is -0.166.

Take GCCUACCCAUUUGUGAACATT against PEX12: the median seed-adjusted z-score was -0.129.

As for GGAUGCACUUUGUCCGAAATT against SPATA5, the median seed-adjusted z-score was -1.04 (active).

As to CUGAUUCAAGAGAAGAUUATT against SMARCAL1, the median seed-adjusted z-score was -0.145.

Regarding GCAGCAUGCUACAACCAAATT against RNF25, the median seed-adjusted z-score was -0.0826.

As for GAGCAAUGCUGACUAUCAATT against CNOT7, the median seed-adjusted z-score is 0.716.

Consider GGAAGUACAUGAACGCAGUTT against EFTUD1, for which the median seed-adjusted z-score was -1.39 (active).

Turning to GACUUUCAGUUCUUACGAUTT against CCNB3, the median seed-adjusted z-score was 0.

In the case of CAGCUGUACCGAUUAAGCATT against MEP1A, the median seed-adjusted z-score was 0.209.

With GACUCGUUGUUGGUCUAAATT against MAP3K7, the median seed-adjusted z-score was -0.23.

Consider AGUUGUUGGAAUGACCUUATT against CLEC5A, for which the median seed-adjusted z-score is -1.07 (active).

Take CAACAACACCUGUUGCUUUTT against RGS17: the median seed-adjusted z-score was -0.627.

With GAAAUUUCUUAGGAACUCATT against ADH1B, the median seed-adjusted z-score was 0.325.

On to GGUACAUCGCGAUAUCAAATT against YSK4, for which the median seed-adjusted z-score is -0.181.

As to GCUCGUAAGUUGGUGAUCATT against TPM3, the median seed-adjusted z-score is 0.111.

Regarding AAUCAAAAGGGAGAACUCATT against HS3ST2, the median seed-adjusted z-score is 0.133.

CAACAACUGCUACCAAGAUTT against SLC6A4: the median seed-adjusted z-score was 1.43 (active).

With CUUUCCGUGUGAAAUCAAATT against ZNF761, the median seed-adjusted z-score is 0.291.

Regarding CGGGUUUCAUCAAAGUGCATT against RASSF5, the median seed-adjusted z-score is 0.11.

As for UGCUCAGCAGUACAACGUATT against SYN1, the median seed-adjusted z-score was -0.458.

As for GCCCUGCAUUUGCGAUGAATT against ZNF169, the median seed-adjusted z-score was 0.

Turning to GGAAAUCUGAAGACGAUAATT against CCAR1, the median seed-adjusted z-score is -1.18 (active).

For the sequence GCCGAUACCUUCACUCGAATT against TAP1, the median seed-adjusted z-score was -0.506.

Turning to GCGAGUGUCUUGAAGUAUATT against PLAA, the median seed-adjusted z-score is -0.192.

ACCCAGAUAUGGAUCUGCATT against TTLL10: the median seed-adjusted z-score was 0.211.

For CAGAUUACGUUUAUAAGAATT against ZNF274, the median seed-adjusted z-score is 0.452.

For CCGGAAAUUUGGGACGCAATT against DHX58, the median seed-adjusted z-score is -0.302.

Regarding CCCUCCAUGGAAUAGAAUATT against FCER1A, the median seed-adjusted z-score is -0.0293.

As to GGGAGGGCAUCAACAAGAATT against RGS19, the median seed-adjusted z-score was 0.295.

In the case of GGACUUUGAGGAAACGGAATT against BRD8, the median seed-adjusted z-score is -0.133.

Consider GCUCAUCCCUGUGCAUGGUTT against LY6G5B, for which the median seed-adjusted z-score was -1.29 (active).

Turning to CAUCGGUGCCCAGAAGUCATT against SSBP4, the median seed-adjusted z-score was 0.254.

Turning to CCGUCACCAUCCUCAUCUATT against PORCN, the median seed-adjusted z-score is 0.214.

Consider GCCUAGAGGACUACAAGAATT against FZD8, for which the median seed-adjusted z-score was -0.177.

With GGUUCAUGUUUGCAAUCUUTT against POLR2B, the median seed-adjusted z-score is -4.81 (active).

As for UAAUUGACCUGACCAGUUUTT against SLC30A8, the median seed-adjusted z-score was -0.767.

As for GAGUGAUAUGAAACGGAAATT against NVL, the median seed-adjusted z-score was 0.701.

Take CUGACAGUGUGGAUCGAUATT against COL12A1: the median seed-adjusted z-score was 0.00422.

For the sequence CCAGUACGCUAUGGACGUATT against MDN1, the median seed-adjusted z-score is 0.187.

For “UCGAUGUACUGGAGACGGATT against NUCB1”, the median seed-adjusted z-score was 0.232.

On to GCAUCACCCAAGUAGUUAUTT against SFXN2, for which the median seed-adjusted z-score was 0.365.

Take CAUCCAUUAUGACCUGCUATT against ACO2: the median seed-adjusted z-score is -1.57 (active).

In the case of AGAUCUUCGCAAAUACUGUTT against KRT18, the median seed-adjusted z-score was 0.558.

Regarding CAAAGUGGAUUCAAAGAUUTT against PRKCH, the median seed-adjusted z-score was 0.761.

Consider GAUCGAUUCAUACCAUAUATT against MCM8, for which the median seed-adjusted z-score is 0.279.

For the sequence GGAUAUGGUGAGAAUAGAATT against MTHFS, the median seed-adjusted z-score is 0.166.

In the case of AGAAAGUGUACGACCCAAATT against NUCB1, the median seed-adjusted z-score was 0.232.

Regarding AGACCGCACUGACAGAGGATT against BAIAP2, the median seed-adjusted z-score was -0.0497.

In the case of CGAACAAAACGGGCCUGGATT against FOXA2, the median seed-adjusted z-score was 0.883.

As for GCUCCGAAGUGGUGAUCAATT against CHRM1, the median seed-adjusted z-score is 1.1 (active).

Turning to GCGAAUCCAGGAUCAAGAATT against TRIP4, the median seed-adjusted z-score is -0.0385.

Consider GCCUGACCCGUGAGACAAATT against THY1, for which the median seed-adjusted z-score was -1.1 (active).

CAGCUACGGAAGAACCUGATT against PHF21A: the median seed-adjusted z-score was 0.179.

Regarding CAAAUACAGUGAGGACAUUTT against GPR83, the median seed-adjusted z-score is 0.105.

On to ACAUAGUAAAGACUUUCUATT against PIGA, for which the median seed-adjusted z-score was -0.0514.

Turning to GUAUGACCUAAAAACCGAATT against MTRR, the median seed-adjusted z-score is -0.381.

As for CCACCUCUACCAAACAUUUTT against IL2RG, the median seed-adjusted z-score is -0.155.

Regarding CAACUUCACUCAGAACCCATT against MARCO, the median seed-adjusted z-score is 0.137.

As to GAGCUAUAGUAAUUGCUCUTT against MIF4GD, the median seed-adjusted z-score is 0.373.

With GGCUAACUACUGAGCUGAATT against C1RL, the median seed-adjusted z-score is -0.148.

Take UGAUAAGGAUAACAAGAGATT against CAMP: the median seed-adjusted z-score was -0.622.

On to GCUGAUGACUGUCGUUAUATT against TBX3, for which the median seed-adjusted z-score is 0.

With GGAUCAUCAUGGAAUUGUATT against PTK2B, the median seed-adjusted z-score was 1.71 (active).

As for CUGUCCGUAUGAUUACAAATT against ZFAND5, the median seed-adjusted z-score was 0.0289.

Consider CGCUCAUGGACUUCGCCUATT against ZBTB7A, for which the median seed-adjusted z-score is -0.344.

CCGGUCAACUGUUACGUAUTT against GJA5: the median seed-adjusted z-score was 0.707.

As for GGGUGUAACAUGUGCGGAATT against ZNF217, the median seed-adjusted z-score was -0.872.

In the case of CAGGCGCCUGAAGUACAUATT against SLC35A2, the median seed-adjusted z-score was 1.06 (active).

Take AGAACAAAGACCUAAUGGATT against TNNT3: the median seed-adjusted z-score is -0.293.

CCAACGAACUCCUUACUUATT against SCP2: the median seed-adjusted z-score was 0.413.

In the case of CAUCCAGUCUGUAUACGAATT against ACLY, the median seed-adjusted z-score was 0.478.

Take CAUUGGACAGUAUUACAAATT against UBE2U: the median seed-adjusted z-score was -0.0545.

As for GAACCAACUCGGAUAUUGUTT against MEF2A, the median seed-adjusted z-score is -0.0658.

Turning to CGGUGCUGCUAGACGUGAATT against HSPB6, the median seed-adjusted z-score is 0.394.

In the case of AGAGCACCAGAAGACACAATT against GJC3, the median seed-adjusted z-score was -0.137.

Turning to GCAGUACACUACCAACAGATT against ALAS1, the median seed-adjusted z-score was -1.15 (active).

Regarding CAGACUCUCCGAUCUCUGATT against NRIP3, the median seed-adjusted z-score was -0.699.

Regarding CGGUCUACAGCAUCGAGUATT against IL22RA1, the median seed-adjusted z-score is -1.14 (active).

As for AGCCGACAGUGGUGCACUATT against PLA2G15, the median seed-adjusted z-score was 0.

For the sequence CGAAGUUCAUAGACGAGAUTT against PPP1R2, the median seed-adjusted z-score was 0.208.

Turning to GCUCUGAGGGAGUAUCGAATT against TROVE2, the median seed-adjusted z-score is 0.399.

As to GCAGAGAUUUCCAAGAAAATT against GPR32, the median seed-adjusted z-score is -1.2 (active).

For the sequence CAAAGACCCUUUAUUCGAATT against BTBD10, the median seed-adjusted z-score is 0.695.

GCUGCGAGCUCGAAACUUUTT against SEC14L4: the median seed-adjusted z-score is -0.714.

Regarding GAAAUUUGCGUGUGGAGUATT against TP53, the median seed-adjusted z-score is 0.214.

As to GAAAUGUACCCUCCAGAAATT against CCNB1, the median seed-adjusted z-score is 0.163.

As for GCAGUGAUCAUAAUUCUCATT against SLC7A1, the median seed-adjusted z-score is 0.445.

Consider GCACUCUGAAGAUCGAAUATT against HNRNPL, for which the median seed-adjusted z-score is 1.04 (active).

Consider GCUACAUCUUUAUAAGGGATT against IL12RB2, for which the median seed-adjusted z-score was 0.368.

Turning to CAAGAAGCAUUAUUACGAUTT against PPIL2, the median seed-adjusted z-score is -0.467.

For AGCACGAGCUAGUCCCUGATT against POLR2E, the median seed-adjusted z-score is -1.25 (active).

Regarding GUGUAGGGAUAGUUACCAATT against ZNF518A, the median seed-adjusted z-score was -0.252.

With CAAUAGAUCAAGUUAUACATT against KPNA5, the median seed-adjusted z-score is -0.174.

For GCAGCUUAGGAACAGCAGATT against THOC4, the median seed-adjusted z-score is -1.54 (active).

Take GUCACUUCAUGGGCAAGAATT against NMB: the median seed-adjusted z-score was 0.746.

Turning to CGCUCACACUGGGUUCCAATT against SLC34A1, the median seed-adjusted z-score is 0.139.

Take GAAUUGCUGAUAAACCUAUTT against SMNDC1: the median seed-adjusted z-score was -1.54 (active).

As for GGAGAUACCAGGAACCCAATT against SLC7A13, the median seed-adjusted z-score is 0.121.

As for GGAACAUUCCUGUGCAACATT against MTMR3, the median seed-adjusted z-score was 0.281.

For GCCUAGAGCUAAGUACCAATT against CHUK, the median seed-adjusted z-score is -0.613.

On to GACCUUAUAUGUGCAAGGATT against ZNF8, for which the median seed-adjusted z-score was 0.97.

With GGCCUACAACGAAAGUGAATT against CAMKK1, the median seed-adjusted z-score was 0.
